In the supplement of paper PMC10849652:
Of roughly 7,900 targets only a part is listed; those with a hit were picked by preference. About 0.6% of all pairs of compound and target were hits.

How the values were obtained:
Test in all cases: log2 fold change, soluble protein after heating vs DMSO (PISA); higher = thermal stabilisation; K562 cells, 10 uM, 30 min; active = over 0.2 and 3.5 SD of the protein, either way, in both replicates (recomputed)
[1] = compound: CC[C@@H]1C(=O)N(C)c2cnc(Nc3ccc(C(=O)N[C@H]4CC[C@H](N5CCN(CC6CC6)CC5)CC4)cc3OC)nc2N1C(C)C [volasertib]
Outline: (§1)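 Soluble protein was quantified by TMTpro 16plex LC-MS/MS after channel sums were equalised. It was obtained as the supernatant after 21,000xg for 90 min from pooled aliquots of K562 cells (2×10^6 cells/mL, 10 μM compound, 30 min) heated for 3 min across 48°C-58°C and extracted in PBS with 0.5% NP-40 at 4°C. Thermal stability values are relative to control samples and come from duplicates. They are given as log2 fold changes.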

[2] = compound: CC[C@H](C)N1C=C(C2=C(C=C(C=C21)C3=CN=C(C=C3)N4CCNCC4)C(=O)NCC5=C(C=C(NC5=O)C)C)C
Outline: as §1

[3] = compound: CN1CC[C@H](c2c(O)cc(O)c3c(=O)cc(-c4ccccc4Cl)oc23)[C@H](O)C1 [alvocidib]
Outline: as §1

[4] = compound: CN1CCc2c(c3ccccc3n2Cc2ccc(C(=O)NO)cc2)C1 [Tubastatin A]
Outline: as §1

[5] = compound: CN1C2=C(C3=C1C(=O)N(N=C3)CC4=CC(=CC=C4)N)SC(=C2)S(=O)C
Outline: as §1

[6] = compound: CN1CCN(CCOc2cc(OC3CCOCC3)c3c(Nc4c(Cl)ccc5c4OCO5)ncnc3c2)CC1 [saracatinib]
Outline: as §1

[7] = compound: CNc1nc(-c2ccc3c(N)n[nH]c3c2)cc(N2C[C@@H](C(=O)NC3CCCCC3)CC[C@H]2C)n1
Outline: as §1

[8] = compound: CC[C@H](C)[C@@H](C(=O)N[C@@H]([C@@H](C)O)C(=O)N[C@@H](CC(C)C)C(=O)[C@]1(CO1)C)NC(=O)[C@H]([C@@H](C)CC)N(C)C(=O)C [epoxomicin]
Outline: as §1

[9] = compound: CN(C)CC(=O)Nc1ccc2[nH]c(=O)c3ccccc3c2c1
Outline: as §1

[10] = compound: CN(CCOC1=CC=C(C=C1)C[C@H]2C(=O)NC(=O)S2)C3=CC=CC=N3 (racemic) [rosiglitazone]
Outline: as §1

[11] = compound: CN1CCN(c2nc(C3=C(c4c[nH]c5ccccc45)C(=O)NC3=O)c3ccccc3n2)CC1 [sotrastaurin]
Outline: as §1

[12] = compound: CNC(=O)c1ccc(Nc2ncc(C(F)(F)F)c(NCc3nccnc3N(C)S(C)(=O)=O)n2)cc1 [defactinib]
Outline: as §1

[13] = compound: COC(=O)[C@H](CCSC)NC(=O)C1=C(C=C(C=C1)NC[C@H](CS)N)C2=CC=CC=C2
Outline: as §1

[14] = compound: CCn1c(C(=O)N(C2CC2)C2CC2)cc2c3c(ncn3C)c(Nc3cc(C)n(C)n3)nc21
Outline: as §1

[15] = compound: CNC(=O)C1=CC=CC=C1NC2=NC(=NC=C2Cl)NC3=C(C=C(C=C3)N4CCOCC4)OC
Outline: as §1

[16] = compound: CC[C@@H]1C(=O)N(C)c2cnc(Nc3ccc(C(=O)NC4CCN(C)CC4)cc3OC)nc2N1C1CCCC1
Outline: as §1

[17] = compound: CCn1cc(-c2ccnc3[nH]c(-c4cccc(CN(C)C)c4)cc23)c(-c2ccc(NC(=O)N(C)C)cc2)n1
Outline: as §1

[18] = compound: CN1CCC(CNc2ccc3ncc(-c4cccc(OC(F)(F)F)c4)n3n2)CC1
Outline: as §1

[19] = compound: CNCc1ccc(-c2[nH]c3cc(F)cc4c3c2CCNC4=O)cc1 [rucaparib]
Outline: as §1

[20] = compound: COC(=O)N[C@@H](C)CNc1nccc(-c2cn(C(C)C)nc2-c2cc(Cl)cc(NS(C)(=O)=O)c2F)n1 [encorafenib]
Outline: as §1

Measured: log2 fold change

MAPRE3 isoform 2 (UniProt Q9UPY8)
Chain of UniProt Q9UPY8 (Q9UPY8 whole entry, looked up): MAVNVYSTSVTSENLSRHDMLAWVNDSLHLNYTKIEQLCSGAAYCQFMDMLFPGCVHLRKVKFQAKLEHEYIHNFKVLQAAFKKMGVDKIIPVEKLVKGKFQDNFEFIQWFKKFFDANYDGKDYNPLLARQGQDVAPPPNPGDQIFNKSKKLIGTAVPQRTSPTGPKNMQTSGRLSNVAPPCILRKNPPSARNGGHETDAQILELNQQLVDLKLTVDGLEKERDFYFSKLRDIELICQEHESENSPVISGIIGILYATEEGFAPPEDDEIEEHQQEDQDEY
inactive: [1] 0.165 | [2] 0.04 | [3] -0.075 | [4] 0.13

MAP2K5 (UniProt Q13163)
inactive: [5] 0.457 | [6] 0.445 | [3] -0.008 | [7] 0.004

MFAP3 (UniProt P55082)
inactive: [8] -0.054 | [9] -0.118 | [10] 0.046 | [5] -0.008 | [6] 0.088 | [11] 0.019 | [4] 0.068 | [12] 0.306 | [7] 0.002 | [13] -0.189

MED29 (UniProt Q9NX70)
inactive: [1] -0.115 | [2] 0.055 | [14] -0.044 | [5] -0.056 | [6] -0.033 | [15] 0.004 | [7] 0.001

LGALS8 isoform 2 (UniProt O00214)
Chain of UniProt O00214 (O00214 whole entry, looked up): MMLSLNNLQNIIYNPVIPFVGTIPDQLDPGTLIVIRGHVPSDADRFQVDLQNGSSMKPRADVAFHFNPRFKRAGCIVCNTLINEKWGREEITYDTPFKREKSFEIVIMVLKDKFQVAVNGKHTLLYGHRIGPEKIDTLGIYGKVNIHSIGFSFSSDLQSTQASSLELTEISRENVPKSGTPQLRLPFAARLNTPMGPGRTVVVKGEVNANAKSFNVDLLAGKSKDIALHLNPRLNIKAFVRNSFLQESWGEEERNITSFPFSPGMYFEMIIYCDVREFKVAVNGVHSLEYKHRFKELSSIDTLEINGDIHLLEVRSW
inactive: [16] 0.19 | [8] -0.05 | [14] -0.029 | [17] -0.121 | [9] 0.067 | [10] -0.263 | [5] 0.328 | [6] -0.359 | [11] -0.323 | [3] 0.053 | [4] 0.07 | [15] -0.244 | [12] 0.104 | [19] 0.306 | [7] 0.141 | [20] 0.218 | [13] -0.051
active: [18] 0.93

KIF13A isoform 4 (UniProt Q9H1H9)
inactive: [11] -0.027 | [3] -0.091

LMNA isoform 2 (UniProt P02545)
inactive: [4] 0.052

KIF1B isoform 3 (UniProt O60333)
Chain of UniProt O60333 (O60333 whole entry, looked up): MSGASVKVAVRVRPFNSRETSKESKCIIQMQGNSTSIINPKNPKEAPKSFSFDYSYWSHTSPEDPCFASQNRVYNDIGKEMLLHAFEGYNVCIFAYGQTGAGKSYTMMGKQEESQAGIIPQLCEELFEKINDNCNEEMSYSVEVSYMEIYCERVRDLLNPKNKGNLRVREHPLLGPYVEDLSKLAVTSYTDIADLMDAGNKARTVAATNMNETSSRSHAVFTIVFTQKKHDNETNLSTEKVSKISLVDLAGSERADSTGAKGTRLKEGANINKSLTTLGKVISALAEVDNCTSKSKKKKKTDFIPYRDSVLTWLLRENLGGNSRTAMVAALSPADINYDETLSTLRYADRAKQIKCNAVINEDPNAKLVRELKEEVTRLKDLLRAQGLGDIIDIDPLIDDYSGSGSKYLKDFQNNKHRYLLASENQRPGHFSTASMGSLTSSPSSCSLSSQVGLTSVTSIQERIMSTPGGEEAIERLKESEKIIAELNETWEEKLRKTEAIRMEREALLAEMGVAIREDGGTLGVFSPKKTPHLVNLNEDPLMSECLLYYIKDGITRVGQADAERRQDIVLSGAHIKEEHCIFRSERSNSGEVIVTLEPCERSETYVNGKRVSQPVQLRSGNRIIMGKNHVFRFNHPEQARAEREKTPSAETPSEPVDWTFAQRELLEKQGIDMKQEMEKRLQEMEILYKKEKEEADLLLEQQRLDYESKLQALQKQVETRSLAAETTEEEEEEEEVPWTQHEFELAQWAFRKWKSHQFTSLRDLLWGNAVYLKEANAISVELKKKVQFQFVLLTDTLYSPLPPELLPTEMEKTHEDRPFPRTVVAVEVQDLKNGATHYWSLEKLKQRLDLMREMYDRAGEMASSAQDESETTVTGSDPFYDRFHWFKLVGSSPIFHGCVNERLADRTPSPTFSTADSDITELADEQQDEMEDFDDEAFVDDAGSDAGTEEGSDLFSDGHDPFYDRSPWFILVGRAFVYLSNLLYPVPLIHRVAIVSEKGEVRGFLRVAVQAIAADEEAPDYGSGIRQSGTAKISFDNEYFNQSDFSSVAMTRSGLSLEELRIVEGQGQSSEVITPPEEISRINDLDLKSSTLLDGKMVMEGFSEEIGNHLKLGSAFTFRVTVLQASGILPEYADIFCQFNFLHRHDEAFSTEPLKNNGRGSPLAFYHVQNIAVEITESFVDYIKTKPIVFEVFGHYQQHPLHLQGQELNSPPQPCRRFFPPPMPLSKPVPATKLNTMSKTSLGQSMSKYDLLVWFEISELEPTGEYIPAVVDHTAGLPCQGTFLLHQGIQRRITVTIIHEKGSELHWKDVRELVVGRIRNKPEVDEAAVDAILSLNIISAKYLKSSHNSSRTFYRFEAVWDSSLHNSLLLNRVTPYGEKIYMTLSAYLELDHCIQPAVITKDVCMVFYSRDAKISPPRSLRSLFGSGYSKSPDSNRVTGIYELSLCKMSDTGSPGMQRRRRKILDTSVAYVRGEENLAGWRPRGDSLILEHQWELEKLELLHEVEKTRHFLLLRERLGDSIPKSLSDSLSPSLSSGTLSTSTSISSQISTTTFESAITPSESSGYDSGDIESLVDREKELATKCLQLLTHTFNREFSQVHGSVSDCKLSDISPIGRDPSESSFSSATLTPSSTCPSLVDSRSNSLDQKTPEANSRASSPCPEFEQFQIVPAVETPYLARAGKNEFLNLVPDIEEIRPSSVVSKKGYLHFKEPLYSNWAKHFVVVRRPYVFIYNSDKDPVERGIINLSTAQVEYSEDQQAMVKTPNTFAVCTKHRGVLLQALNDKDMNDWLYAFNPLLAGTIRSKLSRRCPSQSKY
inactive: [16] 0.193 | [9] -0.032 | [12] 0.127 | [19] -0.046 | [20] -0.222 | [13] 0.17

MAGED1 isoform 2 (UniProt Q9Y5V3)
inactive: [1] -0.306 | [2] -0.01 | [8] -0.053 | [14] 0.01 | [9] 0.012 | [5] 0.399 | [6] -0.073 | [11] -0.196 | [3] 0.002 | [15] 0.015 | [12] 0.036 | [7] 0.117 | [13] 0.197

IGFBP3 isoform 2 (UniProt P17936)
Chain of UniProt P17936 (P17936 whole entry, looked up): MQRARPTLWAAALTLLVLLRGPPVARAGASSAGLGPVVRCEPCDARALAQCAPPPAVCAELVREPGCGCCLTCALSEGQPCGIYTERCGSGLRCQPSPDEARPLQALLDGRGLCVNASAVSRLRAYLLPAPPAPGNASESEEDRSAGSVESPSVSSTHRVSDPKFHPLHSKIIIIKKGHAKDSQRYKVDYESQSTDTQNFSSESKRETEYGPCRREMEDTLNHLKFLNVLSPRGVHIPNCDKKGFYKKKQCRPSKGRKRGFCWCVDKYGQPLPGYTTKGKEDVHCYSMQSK
inactive: [1] -0.507 | [8] -0.251 | [17] 0.075 | [9] -0.238 | [5] 0.199 | [18] -0.555 | [6] -0.092 | [11] 0.245 | [3] 0.251 | [4] 0.001 | [12] 0.17 | [7] -0.08 | [13] 0.045

LSR (UniProt M0QZL9)
inactive: [8] 0.076 | [9] -0.125 | [11] 0.042 | [12] 0.065 | [13] -0.249

LMBR1 isoform 3 (UniProt Q8WVP7)
inactive: [1] -0.452 | [8] 0.26 | [14] -0.074 | [17] -0.456 | [9] 0.049 | [10] -0.037 | [5] 0.033 | [18] -0.314 | [6] 0.085 | [11] -0.004 | [3] -0.06 | [4] 0.079 | [15] -0.045 | [12] -0.104 | [7] -0.009 | [13] 0.132

IGFBP6 (UniProt P24592)
Chain of UniProt P24592 (P24592 whole entry, looked up): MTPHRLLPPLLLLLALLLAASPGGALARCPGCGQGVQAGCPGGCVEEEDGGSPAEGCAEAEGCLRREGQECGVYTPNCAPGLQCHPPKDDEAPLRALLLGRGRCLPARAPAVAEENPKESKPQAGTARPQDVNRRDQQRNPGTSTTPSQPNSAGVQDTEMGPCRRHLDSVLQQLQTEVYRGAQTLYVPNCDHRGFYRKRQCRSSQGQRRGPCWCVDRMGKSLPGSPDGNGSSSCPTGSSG
inactive: [9] -0.186 | [5] 0.107 | [6] 0.011 | [3] 0.136 | [12] 0.144 | [7] -0.094 | [13] 0.055

MAP3K20 isoform 2 (UniProt Q9NYL2)
Chain of UniProt Q9NYL2 (Q9NYL2 whole entry, looked up): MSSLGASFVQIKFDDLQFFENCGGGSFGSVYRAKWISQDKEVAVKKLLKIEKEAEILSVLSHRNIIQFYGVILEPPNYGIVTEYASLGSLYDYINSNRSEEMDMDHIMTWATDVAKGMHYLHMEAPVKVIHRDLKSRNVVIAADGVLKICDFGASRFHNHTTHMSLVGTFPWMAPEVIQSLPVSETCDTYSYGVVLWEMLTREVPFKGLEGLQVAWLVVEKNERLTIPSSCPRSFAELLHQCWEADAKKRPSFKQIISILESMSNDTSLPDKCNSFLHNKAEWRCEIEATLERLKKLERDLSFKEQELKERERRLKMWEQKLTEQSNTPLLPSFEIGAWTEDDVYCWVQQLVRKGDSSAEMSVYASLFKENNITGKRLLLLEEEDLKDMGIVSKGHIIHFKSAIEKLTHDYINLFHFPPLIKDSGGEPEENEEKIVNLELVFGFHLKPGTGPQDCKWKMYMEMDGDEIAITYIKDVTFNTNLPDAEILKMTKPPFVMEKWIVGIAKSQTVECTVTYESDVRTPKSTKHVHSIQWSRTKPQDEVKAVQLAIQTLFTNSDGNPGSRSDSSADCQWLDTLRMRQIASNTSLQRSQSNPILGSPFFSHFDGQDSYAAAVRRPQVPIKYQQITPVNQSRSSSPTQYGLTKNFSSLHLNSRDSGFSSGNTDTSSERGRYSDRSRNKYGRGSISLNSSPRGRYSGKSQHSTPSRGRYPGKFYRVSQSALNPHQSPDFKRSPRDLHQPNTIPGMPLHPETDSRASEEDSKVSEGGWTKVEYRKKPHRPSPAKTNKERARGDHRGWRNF
inactive: [1] -0.1 | [2] -0.067 | [8] -0.03 | [14] 0.018 | [11] 0.059 | [4] 0.093 | [15] -0.024

LRRFIP1 isoform 4 (UniProt Q32MZ4)
inactive: [8] -0.113 | [14] -0.1 | [17] 0.212 | [5] 0.105 | [18] 0.349 | [6] 0.008 | [3] 0.481 | [15] -0.111 | [7] -0.089

IKZF1 isoform 2 (UniProt Q13422)
inactive: [2] -0.011 | [14] -0.034 | [9] -0.043 | [10] 0.078 | [11] 0.049 | [3] -0.101 | [4] -0.123 | [15] 0.05 | [12] -0.106 | [13] -0.02

KIF21A (UniProt H0YI78)
inactive: [14] -0.05 | [15] -0.012

MAP4K5 (UniProt Q9Y4K4)
Chain of UniProt Q9Y4K4 (Q9Y4K4 whole entry, looked up): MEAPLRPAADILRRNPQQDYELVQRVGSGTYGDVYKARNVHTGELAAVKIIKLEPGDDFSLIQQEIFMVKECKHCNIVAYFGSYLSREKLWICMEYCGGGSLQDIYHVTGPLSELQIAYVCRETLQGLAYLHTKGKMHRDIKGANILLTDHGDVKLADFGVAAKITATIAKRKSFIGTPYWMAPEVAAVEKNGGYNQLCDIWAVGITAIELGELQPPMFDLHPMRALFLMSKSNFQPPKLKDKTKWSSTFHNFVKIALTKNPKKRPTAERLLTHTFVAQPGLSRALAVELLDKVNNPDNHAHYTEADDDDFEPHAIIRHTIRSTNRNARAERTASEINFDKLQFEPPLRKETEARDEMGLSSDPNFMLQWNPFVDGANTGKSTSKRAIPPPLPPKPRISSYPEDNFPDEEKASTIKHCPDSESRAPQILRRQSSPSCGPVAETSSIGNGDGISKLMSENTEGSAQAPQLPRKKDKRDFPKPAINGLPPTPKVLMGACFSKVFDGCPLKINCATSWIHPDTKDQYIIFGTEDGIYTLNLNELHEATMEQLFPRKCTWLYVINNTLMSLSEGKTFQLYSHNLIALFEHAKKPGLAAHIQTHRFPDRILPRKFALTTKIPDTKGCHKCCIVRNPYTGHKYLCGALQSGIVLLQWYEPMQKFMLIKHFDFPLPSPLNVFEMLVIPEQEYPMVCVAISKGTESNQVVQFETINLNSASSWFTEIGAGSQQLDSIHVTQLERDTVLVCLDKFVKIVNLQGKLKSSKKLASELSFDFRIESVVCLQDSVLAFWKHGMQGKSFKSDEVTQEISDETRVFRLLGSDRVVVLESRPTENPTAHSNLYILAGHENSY
inactive: [1] -0.135 | [2] -0.004 | [8] -0.014 | [14] -0.084 | [17] -0.126 | [9] -0.026 | [10] -0.005 | [18] 0.051 | [3] 0.072 | [4] 0.113 | [15] -0.02 | [12] -0.02 | [19] -0.08 | [20] 0.082 | [13] -0.041

MAPK11 (UniProt Q15759)
inactive: [14] -0.332 | [17] 0.025 | [18] -0.263 | [4] 0.208 | [15] 0.615

LDLRAP1 (UniProt Q5SW96)
inactive: [14] -0.045 | [10] -0.023 | [15] -0.014

MFSD12 isoform 3 (UniProt Q6NUT3)
inactive: [16] -0.005 | [14] 0.077 | [17] -0.006 | [5] 0.075 | [18] -0.305 | [6] -0.154 | [11] -0.172 | [3] -0.04 | [4] 0.031 | [15] 0.042 | [19] -0.14 | [7] -0.144 | [20] 0.196

LAPTM4B (UniProt Q86VI4)
active: [18] 0.968
inactive: [16] 0.063 | [14] -0.12 | [17] 0.216 | [10] -0.024 | [11] -0.194 | [15] 0.007 | [19] 0 | [20] 0.009

ITGA2B (UniProt P08514)
inactive: [1] 0.134 | [2] -0.211 | [8] -0.089 | [14] -0.011 | [17] -0.173 | [9] 0.067 | [5] 0.117 | [18] -0.07 | [6] 0.025 | [11] -0.03 | [3] 0.111 | [4] -0.043 | [15] 0.037 | [12] 0.059 | [7] -0.036 | [13] 0.058

LOX (UniProt P28300)
Chain of UniProt P28300 (P28300 whole entry, looked up): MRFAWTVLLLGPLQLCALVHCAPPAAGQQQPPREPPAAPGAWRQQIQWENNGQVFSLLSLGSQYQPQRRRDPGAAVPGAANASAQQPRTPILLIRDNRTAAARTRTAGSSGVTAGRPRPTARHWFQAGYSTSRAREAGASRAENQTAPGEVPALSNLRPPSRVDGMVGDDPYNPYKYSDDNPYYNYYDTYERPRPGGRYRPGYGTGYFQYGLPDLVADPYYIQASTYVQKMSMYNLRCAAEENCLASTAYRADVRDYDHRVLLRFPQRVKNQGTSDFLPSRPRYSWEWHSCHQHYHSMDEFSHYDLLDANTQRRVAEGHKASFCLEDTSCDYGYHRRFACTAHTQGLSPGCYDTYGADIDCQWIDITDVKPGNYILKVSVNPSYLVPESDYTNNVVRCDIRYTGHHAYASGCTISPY
inactive: [2] -0.191 | [14] -0.028 | [10] 0.072 | [15] -0.303

IPP (UniProt Q9Y573)
inactive: [10] -0.24
